# Measured values published in paper PMC8384837, “Expanding the binding specificity for RNA recognition by a PUF domain”.
# Tests used:
# Assay in all cases: yeast three-hybrid, YBZ-1, SC-Leu-His + 0.5 mM 3-AT, 4 days
# Conditions in all cases: tags: N-Gal4 AD-HA kept; label: inside an RPR1-promoter hybrid RNA with tandem MS2 sites; ssRNA
# PUM1 PUF domain R5-FHI = PUM1 PUF domain R5-FHI (Homo sapiens, UniProt Q14671 828-1176, C1007F;R1008H;Q1011I)
# In short: (§1)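 Repeat regions from input (SC-Leu) and selection (SC-Leu-His + 0.5 mM 3-AT) plates were PCR-amplified and Illumina-sequenced after four days of growth. The cells were strain YBZ-1 with a LexA–MS2 coat fusion and a HIS3 reporter, co-expressing Pumilio-1 PUF domain libraries and matching RNA elements from a centromeric plasmid. The interaction score is the log change in variant frequency from input to selection, taken in log2 with a pseudocount of 1 for absent variants.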
# PUM1 PUF domain R5-LQR = PUM1 PUF domain R5-LQR (Homo sapiens, UniProt Q14671 828-1176, C1007L;R1008Q;Q1011R)
# PUM1 PUF domain R5-LQR, sequence (Q14671 828-1176 C1007L/R1008Q/Q1011R): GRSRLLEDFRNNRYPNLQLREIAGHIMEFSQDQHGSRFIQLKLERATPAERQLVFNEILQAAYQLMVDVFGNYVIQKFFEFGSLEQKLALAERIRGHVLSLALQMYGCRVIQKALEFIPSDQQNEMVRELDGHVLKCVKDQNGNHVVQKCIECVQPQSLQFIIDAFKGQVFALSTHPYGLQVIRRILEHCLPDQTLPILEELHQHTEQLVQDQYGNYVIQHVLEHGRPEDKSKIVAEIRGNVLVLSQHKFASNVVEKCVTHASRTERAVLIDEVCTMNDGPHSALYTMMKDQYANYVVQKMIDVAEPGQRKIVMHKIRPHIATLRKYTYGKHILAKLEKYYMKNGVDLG
# In short: as §1
# PUM1 PUF domain R5-QKV = PUM1 PUF domain R5-QKV (Homo sapiens, UniProt Q14671 828-1176, C1007Q;R1008K;Q1011V)
# PUM1 PUF domain R5-QKV, sequence (Q14671 828-1176 C1007Q/R1008K/Q1011V): as the sequence (Q14671 828-1176 C1007L/R1008Q/Q1011R) above, with L180Q, Q181K, R184V counted along it
# In short: as §1
# PUM1 PUF domain R5-ERV = PUM1 PUF domain R5-ERV (Homo sapiens, UniProt Q14671 828-1176, C1007E;Q1011V)
# PUM1 PUF domain R5-ERV, sequence (Q14671 828-1176 C1007E/Q1011V): as the sequence (Q14671 828-1176 C1007L/R1008Q/Q1011R) above, with L180E, Q181R, R184V counted along it
# In short: as §1
# PUM1 PUF domain R2-QWR = PUM1 PUF domain R2-QWR (Homo sapiens, UniProt Q14671 828-1176, N899Q;Y900W;Q903R)
# PUM1 PUF domain R2-QWR, sequence (Q14671 828-1176 N899Q/Y900W/Q903R): as the sequence (Q14671 828-1176 C1007L/R1008Q/Q1011R) above, with N72Q, Y73W, Q76R, L180C, Q181R, R184Q counted along it
# In short: as §1
# PUM1 PUF domain R4-SYP = PUM1 PUF domain R4-SYP (Homo sapiens, UniProt Q14671 828-1176, N971S;H972Y;Q975P)
# PUM1 PUF domain R4-SYP, sequence (Q14671 828-1176 N971S/H972Y/Q975P): as the sequence (Q14671 828-1176 C1007L/R1008Q/Q1011R) above, with N144S, H145Y, Q148P, L180C, Q181R, R184Q counted along it
# In short: as §1
# PUM1 PUF domain R2-RTQ = PUM1 PUF domain R2-RTQ (Homo sapiens, UniProt Q14671 828-1176, N899R;Y900T)
# PUM1 PUF domain R2-RTQ, sequence (Q14671 828-1176 N899R/Y900T): as the sequence (Q14671 828-1176 C1007L/R1008Q/Q1011R) above, with N72R, Y73T, L180C, Q181R, R184Q counted along it
# In short: as §1
# PUM1 PUF domain R3-RCG = PUM1 PUF domain R3-RCG (Homo sapiens, UniProt Q14671 828-1176, C935R;R936C;Q939G)
# PUM1 PUF domain R3-RCG, sequence (Q14671 828-1176 C935R/R936C/Q939G): as the sequence (Q14671 828-1176 C1007L/R1008Q/Q1011R) above, with C108R, R109C, Q112G, L180C, Q181R, R184Q counted along it
# In short: as §1
# PUM1 PUF domain R4-PRC = PUM1 PUF domain R4-PRC (Homo sapiens, UniProt Q14671 828-1176, N971P;H972R;Q975C)
# PUM1 PUF domain R4-PRC, sequence (Q14671 828-1176 N971P/H972R/Q975C): as the sequence (Q14671 828-1176 C1007L/R1008Q/Q1011R) above, with N144P, H145R, Q148C, L180C, Q181R, R184Q counted along it
# In short: as §1
# PUM1 PUF domain R3-NAL = PUM1 PUF domain R3-NAL (Homo sapiens, UniProt Q14671 828-1176, C935N;R936A;Q939L)
# PUM1 PUF domain R3-NAL, sequence (Q14671 828-1176 C935N/R936A/Q939L): as the sequence (Q14671 828-1176 C1007L/R1008Q/Q1011R) above, with C108N, R109A, Q112L, L180C, Q181R, R184Q counted along it
# In short: as §1
# PUM1 PUF domain R5-FHI, sequence (Q14671 828-1176 C1007F/R1008H/Q1011I): as the sequence (Q14671 828-1176 C1007L/R1008Q/Q1011R) above, with L180F, Q181H, R184I counted along it
sequence,measurement,setting,value
GGCUAGAACUAGUGGAUCCCCCGGCGCCCGGCGGCUCGAGCCCGGGUAAGUGUUAAUAGUCUGCAUGCCGCCGGGCGCCAUGCCUGCAGGUCGACUCUAGAAAACAUG,binding signal,PUM1 PUF domain R5-FHI,2.85 log2 enrichment (interaction score)
same,binding signal,PUM1 PUF domain R5-LQR,2.83 log2 enrichment (interaction score)
same,binding signal,PUM1 PUF domain R5-QKV,2.71 log2 enrichment (interaction score)
GGCUAGAACUAGUGGAUCCCCCGGCGCCCGGCGGCUCGAGCCCGGGUAAGUGUCAAUAGUCUGCAUGCCGCCGGGCGCCAUGCCUGCAGGUCGACUCUAGAAAACAUG,binding signal,PUM1 PUF domain R5-LQR,3.47 log2 enrichment (interaction score)
same,binding signal,PUM1 PUF domain R5-ERV,2.93 log2 enrichment (interaction score)
GGCUAGAACUAGUGGAUCCCCCGGCGCCCGGCGGCUCGAGCCCGGGUAAGUGUAAACAGUCUGCAUGCCGCCGGGCGCCAUGCCUGCAGGUCGACUCUAGAAAACAUG,binding signal,PUM1 PUF domain R2-QWR,4.86 log2 enrichment (interaction score)
GGCUAGAACUAGUGGAUCCCCCGGCGCCCGGCGGCUCGAGCCCGGGUAAGUGUGAAUAGUCUGCAUGCCGCCGGGCGCCAUGCCUGCAGGUCGACUCUAGAAAACAUG,binding signal,PUM1 PUF domain R5-ERV,3.34 log2 enrichment (interaction score)
GGCUAGAACUAGUGGAUCCCCCGGCGCCCGGCGGCUCGAGCCCGGGUAAGUGUAUAUAGUCUGCAUGCCGCCGGGCGCCAUGCCUGCAGGUCGACUCUAGAAAACAUG,binding signal,PUM1 PUF domain R4-SYP,6.95 log2 enrichment (interaction score)
GGCUAGAACUAGUGGAUCCCCCGGCGCCCGGCGGCUCGAGCCCGGGUAAGUGUAAAAAGUCUGCAUGCCGCCGGGCGCCAUGCCUGCAGGUCGACUCUAGAAAACAUG,binding signal,PUM1 PUF domain R2-RTQ,2.44 log2 enrichment (interaction score)
GGCUAGAACUAGUGGAUCCCCCGGCGCCCGGCGGCUCGAGCCCGGGUAAGUGUAAGUAGUCUGCAUGCCGCCGGGCGCCAUGCCUGCAGGUCGACUCUAGAAAACAUG,binding signal,PUM1 PUF domain R3-RCG,2.96 log2 enrichment (interaction score)
GGCUAGAACUAGUGGAUCCCCCGGCGCCCGGCGGCUCGAGCCCGGGUAAGUGUAAUUAGUCUGCAUGCCGCCGGGCGCCAUGCCUGCAGGUCGACUCUAGAAAACAUG,binding signal,PUM1 PUF domain R3-RCG,3.58 log2 enrichment (interaction score)
GGCUAGAACUAGUGGAUCCCCCGGCGCCCGGCGGCUCGAGCCCGGGUAAGUGUAAAUAGUCUGCAUGCCGCCGGGCGCCAUGCCUGCAGGUCGACUCUAGAAAACAUG,binding signal,PUM1 PUF domain R4-PRC,2.48 log2 enrichment (interaction score)
same,binding signal,PUM1 PUF domain R5-LQR,1.81 log2 enrichment (interaction score)
same,binding signal,PUM1 PUF domain R5-ERV,5.11 log2 enrichment (interaction score)
same,binding signal,PUM1 PUF domain R3-NAL,3.24 log2 enrichment (interaction score)
same,binding signal,PUM1 PUF domain R3-RCG,0.63 log2 enrichment (interaction score)
GGCUAGAACUAGUGGAUCCCCCGGCGCCCGGCGGCUCGAGCCCGGGUAAGUGUACAUAGUCUGCAUGCCGCCGGGCGCCAUGCCUGCAGGUCGACUCUAGAAAACAUG,binding signal,PUM1 PUF domain R4-SYP,6.78 log2 enrichment (interaction score)
